Data from the supplement of paper PMC11732987, “Enantioselective OTUD7B fragment discovery through chemoproteomics screening and high-throughput optimisation” (Communications Chemistry, 2025).

Key:
Experiment in all cases: log2 ratio of Biotin-Ahx-Ub-VS probe labelling (fragment/DMSO); higher = less target engagement (more negative = stronger competition), active = hit call of the paper (q ≤ 0.05, log2 ratio ≤ -1)
Conditions in all cases: compound concentration: 200 uM; treatment time: 3 h
[1] = target: USP34 (UniProt Q70CQ2)
Sequence of USP34 (Q70CQ2 whole entry, the tested form may be a part): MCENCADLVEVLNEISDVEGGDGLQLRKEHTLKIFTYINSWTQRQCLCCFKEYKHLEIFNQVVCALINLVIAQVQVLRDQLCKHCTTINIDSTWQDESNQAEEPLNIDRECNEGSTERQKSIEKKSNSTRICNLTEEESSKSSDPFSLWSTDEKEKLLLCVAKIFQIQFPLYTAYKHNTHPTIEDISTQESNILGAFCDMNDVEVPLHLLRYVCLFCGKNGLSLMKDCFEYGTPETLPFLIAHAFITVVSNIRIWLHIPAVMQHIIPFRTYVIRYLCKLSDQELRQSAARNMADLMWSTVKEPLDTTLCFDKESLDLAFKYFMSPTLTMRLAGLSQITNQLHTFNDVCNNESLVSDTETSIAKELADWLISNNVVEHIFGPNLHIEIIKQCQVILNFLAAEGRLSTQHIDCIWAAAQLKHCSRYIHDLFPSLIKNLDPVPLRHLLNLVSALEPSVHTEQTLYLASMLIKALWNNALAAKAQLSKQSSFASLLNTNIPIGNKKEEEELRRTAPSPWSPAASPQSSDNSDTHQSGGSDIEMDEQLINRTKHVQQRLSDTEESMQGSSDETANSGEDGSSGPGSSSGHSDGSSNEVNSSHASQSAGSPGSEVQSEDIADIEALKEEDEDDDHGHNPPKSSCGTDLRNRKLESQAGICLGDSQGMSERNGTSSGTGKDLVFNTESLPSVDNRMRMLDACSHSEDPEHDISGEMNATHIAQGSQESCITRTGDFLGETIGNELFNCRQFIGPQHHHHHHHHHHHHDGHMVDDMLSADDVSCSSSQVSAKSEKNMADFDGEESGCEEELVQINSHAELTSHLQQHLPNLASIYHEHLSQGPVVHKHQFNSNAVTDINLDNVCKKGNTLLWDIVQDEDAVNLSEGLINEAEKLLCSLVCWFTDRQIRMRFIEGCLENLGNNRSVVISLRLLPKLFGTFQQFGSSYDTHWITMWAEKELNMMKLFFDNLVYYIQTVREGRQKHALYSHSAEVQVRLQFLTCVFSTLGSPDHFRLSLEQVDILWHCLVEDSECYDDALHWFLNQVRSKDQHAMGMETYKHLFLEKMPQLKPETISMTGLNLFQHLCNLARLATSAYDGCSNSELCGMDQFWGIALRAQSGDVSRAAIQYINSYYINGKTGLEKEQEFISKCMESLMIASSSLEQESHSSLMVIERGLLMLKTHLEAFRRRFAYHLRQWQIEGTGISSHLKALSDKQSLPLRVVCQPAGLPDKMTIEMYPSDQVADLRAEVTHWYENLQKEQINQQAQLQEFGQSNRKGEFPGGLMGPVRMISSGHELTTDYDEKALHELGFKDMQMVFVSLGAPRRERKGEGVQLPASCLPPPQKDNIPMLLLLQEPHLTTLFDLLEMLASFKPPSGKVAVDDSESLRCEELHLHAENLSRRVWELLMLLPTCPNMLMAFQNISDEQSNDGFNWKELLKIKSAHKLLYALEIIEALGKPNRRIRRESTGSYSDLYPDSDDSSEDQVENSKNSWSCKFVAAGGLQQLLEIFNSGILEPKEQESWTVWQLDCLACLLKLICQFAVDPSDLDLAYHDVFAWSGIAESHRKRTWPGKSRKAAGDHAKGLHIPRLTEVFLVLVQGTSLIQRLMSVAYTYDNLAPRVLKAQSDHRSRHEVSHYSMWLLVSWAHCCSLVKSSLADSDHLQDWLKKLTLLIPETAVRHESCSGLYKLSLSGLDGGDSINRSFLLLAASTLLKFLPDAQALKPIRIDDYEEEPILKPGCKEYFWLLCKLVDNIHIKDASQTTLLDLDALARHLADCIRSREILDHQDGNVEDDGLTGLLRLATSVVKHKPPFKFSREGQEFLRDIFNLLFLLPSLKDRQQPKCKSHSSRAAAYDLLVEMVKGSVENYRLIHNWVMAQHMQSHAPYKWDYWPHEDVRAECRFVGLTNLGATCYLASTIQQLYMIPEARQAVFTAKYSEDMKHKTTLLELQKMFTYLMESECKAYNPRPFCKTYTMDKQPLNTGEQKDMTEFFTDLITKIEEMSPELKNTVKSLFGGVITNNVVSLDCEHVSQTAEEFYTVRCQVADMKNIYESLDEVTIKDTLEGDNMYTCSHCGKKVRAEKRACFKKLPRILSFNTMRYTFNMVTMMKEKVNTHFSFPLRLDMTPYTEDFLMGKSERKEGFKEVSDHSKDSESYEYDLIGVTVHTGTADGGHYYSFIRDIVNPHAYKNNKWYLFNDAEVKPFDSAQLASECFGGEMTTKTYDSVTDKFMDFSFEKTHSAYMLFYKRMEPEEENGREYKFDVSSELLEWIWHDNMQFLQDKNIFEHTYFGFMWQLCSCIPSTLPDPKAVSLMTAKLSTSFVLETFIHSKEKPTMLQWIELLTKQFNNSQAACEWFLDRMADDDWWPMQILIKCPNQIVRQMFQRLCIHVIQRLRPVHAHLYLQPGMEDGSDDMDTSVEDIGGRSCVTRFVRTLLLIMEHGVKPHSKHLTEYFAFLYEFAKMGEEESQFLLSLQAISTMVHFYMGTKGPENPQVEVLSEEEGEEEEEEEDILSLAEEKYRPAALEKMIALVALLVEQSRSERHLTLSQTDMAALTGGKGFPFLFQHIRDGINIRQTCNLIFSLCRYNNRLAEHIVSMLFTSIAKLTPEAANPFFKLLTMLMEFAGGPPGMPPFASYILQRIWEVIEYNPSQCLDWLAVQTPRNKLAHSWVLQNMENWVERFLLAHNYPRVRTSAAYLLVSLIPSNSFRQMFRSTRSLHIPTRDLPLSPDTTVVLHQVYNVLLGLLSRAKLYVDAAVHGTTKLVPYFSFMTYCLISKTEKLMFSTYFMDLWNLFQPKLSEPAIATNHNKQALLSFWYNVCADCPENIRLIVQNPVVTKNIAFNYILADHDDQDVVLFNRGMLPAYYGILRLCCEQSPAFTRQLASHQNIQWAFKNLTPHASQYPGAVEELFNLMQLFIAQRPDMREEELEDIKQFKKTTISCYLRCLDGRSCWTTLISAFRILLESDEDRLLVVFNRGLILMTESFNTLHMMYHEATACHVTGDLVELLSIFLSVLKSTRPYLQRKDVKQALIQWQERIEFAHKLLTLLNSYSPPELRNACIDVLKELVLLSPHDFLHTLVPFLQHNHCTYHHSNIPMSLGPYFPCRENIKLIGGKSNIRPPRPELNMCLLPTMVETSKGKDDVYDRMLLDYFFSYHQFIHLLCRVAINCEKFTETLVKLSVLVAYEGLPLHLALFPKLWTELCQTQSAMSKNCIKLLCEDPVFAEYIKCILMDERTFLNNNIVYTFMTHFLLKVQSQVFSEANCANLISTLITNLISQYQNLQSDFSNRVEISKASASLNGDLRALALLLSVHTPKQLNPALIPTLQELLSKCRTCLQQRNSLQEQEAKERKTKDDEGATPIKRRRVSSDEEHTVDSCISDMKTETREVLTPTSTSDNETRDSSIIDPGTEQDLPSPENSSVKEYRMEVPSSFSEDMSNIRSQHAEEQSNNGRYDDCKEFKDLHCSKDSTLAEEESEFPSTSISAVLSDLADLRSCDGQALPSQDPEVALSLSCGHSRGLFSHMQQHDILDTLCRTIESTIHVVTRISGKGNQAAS
Outline: (§1)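 Average log2 ratios of fragment over vehicle were obtained by unpaired t-test from global-median-normalised Spectronaut label-free quantities. Proteins with ≥2 unique peptides were included. HEK293T lysate (495 µg per sample) was treated in triplicate with fragment at 200 µM or vehicle for 3 h, then with Biotin-Ahx-Ub-VS at 0.5 µM final for 1 h, and labelled DUBs were NeutrAvidin-enriched and run by diaPASEF LC-MS/MS.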

[2] = target: T1, USP36 (UniProt Q9P275)
T1 sequence (whole entry): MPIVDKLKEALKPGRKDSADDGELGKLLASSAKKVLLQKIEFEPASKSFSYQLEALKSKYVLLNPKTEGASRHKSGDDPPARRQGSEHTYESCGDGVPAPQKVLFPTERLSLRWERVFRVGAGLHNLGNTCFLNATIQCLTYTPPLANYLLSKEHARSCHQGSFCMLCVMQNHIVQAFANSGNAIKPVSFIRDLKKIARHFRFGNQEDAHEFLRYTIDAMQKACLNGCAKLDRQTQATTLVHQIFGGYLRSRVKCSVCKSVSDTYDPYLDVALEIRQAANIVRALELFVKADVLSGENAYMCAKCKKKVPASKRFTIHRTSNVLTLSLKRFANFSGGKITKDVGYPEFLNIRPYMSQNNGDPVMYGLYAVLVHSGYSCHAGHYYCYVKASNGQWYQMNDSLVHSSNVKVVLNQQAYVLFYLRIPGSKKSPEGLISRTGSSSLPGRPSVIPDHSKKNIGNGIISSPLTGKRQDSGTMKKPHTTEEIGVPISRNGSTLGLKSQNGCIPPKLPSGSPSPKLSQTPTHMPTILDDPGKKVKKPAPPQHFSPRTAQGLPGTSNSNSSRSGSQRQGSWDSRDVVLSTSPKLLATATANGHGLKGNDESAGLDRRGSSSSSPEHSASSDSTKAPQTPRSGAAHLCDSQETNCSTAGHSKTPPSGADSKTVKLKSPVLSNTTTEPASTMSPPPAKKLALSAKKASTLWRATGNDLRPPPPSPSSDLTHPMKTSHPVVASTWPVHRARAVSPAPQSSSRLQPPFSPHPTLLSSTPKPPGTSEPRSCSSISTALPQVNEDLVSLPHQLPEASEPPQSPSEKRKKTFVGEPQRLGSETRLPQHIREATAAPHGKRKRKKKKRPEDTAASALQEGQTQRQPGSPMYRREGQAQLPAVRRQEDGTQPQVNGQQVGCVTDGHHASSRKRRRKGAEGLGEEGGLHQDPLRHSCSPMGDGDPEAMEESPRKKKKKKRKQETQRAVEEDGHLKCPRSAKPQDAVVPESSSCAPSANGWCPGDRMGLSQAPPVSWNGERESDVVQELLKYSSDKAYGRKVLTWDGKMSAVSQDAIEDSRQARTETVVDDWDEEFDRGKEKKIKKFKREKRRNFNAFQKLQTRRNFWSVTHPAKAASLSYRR
Outline: as §1

[3] = target: T2, USP38 (UniProt Q8NB14)
T2 sequence (whole entry): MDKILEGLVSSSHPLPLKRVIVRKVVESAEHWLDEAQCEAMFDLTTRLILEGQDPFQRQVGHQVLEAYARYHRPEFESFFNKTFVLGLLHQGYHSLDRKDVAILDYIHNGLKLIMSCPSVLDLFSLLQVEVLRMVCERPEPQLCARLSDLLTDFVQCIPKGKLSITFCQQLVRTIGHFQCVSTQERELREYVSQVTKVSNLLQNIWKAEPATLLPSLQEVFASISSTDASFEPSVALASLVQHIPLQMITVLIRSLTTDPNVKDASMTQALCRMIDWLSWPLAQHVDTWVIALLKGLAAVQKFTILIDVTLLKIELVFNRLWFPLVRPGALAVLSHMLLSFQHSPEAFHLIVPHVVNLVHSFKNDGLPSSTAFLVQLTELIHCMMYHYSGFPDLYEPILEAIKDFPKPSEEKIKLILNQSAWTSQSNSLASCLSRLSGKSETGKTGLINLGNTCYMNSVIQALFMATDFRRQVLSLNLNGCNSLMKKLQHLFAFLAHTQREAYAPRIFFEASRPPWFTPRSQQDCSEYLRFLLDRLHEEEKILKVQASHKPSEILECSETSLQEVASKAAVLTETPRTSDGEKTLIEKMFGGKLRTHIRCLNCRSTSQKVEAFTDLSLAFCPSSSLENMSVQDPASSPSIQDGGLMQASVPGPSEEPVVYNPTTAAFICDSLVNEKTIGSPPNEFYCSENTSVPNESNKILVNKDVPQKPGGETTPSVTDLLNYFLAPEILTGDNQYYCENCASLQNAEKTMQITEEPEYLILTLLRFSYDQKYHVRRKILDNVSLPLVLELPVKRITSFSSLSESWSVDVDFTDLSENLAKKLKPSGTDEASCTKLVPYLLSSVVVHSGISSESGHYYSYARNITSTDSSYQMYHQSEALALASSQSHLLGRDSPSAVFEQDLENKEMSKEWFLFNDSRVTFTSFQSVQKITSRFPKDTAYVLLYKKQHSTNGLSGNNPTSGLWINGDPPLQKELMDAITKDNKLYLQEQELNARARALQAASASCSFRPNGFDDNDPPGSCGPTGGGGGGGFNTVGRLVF
Outline: as §1

[4] = target: T3, USP39 (UniProt Q53GS9)
T3 sequence (whole entry): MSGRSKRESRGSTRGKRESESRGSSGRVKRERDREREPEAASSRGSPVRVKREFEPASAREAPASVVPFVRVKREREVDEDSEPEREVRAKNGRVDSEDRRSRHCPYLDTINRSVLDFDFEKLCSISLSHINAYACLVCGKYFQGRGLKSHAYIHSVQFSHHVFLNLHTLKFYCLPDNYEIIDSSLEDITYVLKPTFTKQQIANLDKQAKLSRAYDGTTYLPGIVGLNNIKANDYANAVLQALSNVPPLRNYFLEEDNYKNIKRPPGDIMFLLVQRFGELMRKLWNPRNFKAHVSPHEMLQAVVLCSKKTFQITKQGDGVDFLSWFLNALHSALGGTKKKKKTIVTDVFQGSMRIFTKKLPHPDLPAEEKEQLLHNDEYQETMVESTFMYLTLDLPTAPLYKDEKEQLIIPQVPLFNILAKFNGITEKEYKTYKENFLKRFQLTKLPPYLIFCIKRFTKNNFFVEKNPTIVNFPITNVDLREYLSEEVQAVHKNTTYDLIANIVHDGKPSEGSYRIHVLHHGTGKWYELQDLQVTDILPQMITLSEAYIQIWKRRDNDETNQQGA
Outline: as §1

[5] = target: T4, USP4 (UniProt Q13107)
T4 sequence (whole entry): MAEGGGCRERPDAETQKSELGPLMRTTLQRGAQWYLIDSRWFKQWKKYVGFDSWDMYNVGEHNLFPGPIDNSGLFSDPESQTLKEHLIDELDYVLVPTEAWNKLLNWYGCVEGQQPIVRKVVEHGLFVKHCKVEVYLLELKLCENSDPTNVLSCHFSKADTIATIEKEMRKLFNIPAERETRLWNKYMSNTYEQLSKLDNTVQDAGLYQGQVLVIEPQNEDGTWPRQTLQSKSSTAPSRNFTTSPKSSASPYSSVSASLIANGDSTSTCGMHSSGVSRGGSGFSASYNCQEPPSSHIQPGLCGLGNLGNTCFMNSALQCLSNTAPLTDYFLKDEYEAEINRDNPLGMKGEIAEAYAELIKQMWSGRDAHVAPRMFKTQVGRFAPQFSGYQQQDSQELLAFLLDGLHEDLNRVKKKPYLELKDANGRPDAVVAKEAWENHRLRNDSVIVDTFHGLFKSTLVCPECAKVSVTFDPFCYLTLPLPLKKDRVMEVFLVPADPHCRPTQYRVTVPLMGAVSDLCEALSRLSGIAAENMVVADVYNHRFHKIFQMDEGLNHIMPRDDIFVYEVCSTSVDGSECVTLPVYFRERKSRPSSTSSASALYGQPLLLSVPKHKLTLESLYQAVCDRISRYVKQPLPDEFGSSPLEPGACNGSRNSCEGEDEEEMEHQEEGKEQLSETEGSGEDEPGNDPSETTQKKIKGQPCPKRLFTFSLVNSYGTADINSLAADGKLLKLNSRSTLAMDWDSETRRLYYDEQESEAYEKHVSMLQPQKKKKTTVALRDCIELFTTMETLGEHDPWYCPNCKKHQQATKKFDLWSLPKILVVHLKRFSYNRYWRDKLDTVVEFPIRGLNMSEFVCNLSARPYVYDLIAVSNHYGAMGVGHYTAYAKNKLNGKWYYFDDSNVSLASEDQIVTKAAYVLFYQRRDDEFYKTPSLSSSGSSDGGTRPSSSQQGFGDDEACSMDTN
Outline: as §1

Measured: log2 ratio of Biotin-Ahx-Ub-VS probe labelling

Cc1nc(CC2CCN(C(=O)CCl)CC2)no1
inactive: [1] -0.459 | [2] -0.425 | [3] -0.544 | [4] 0.344 | [5] -0.686
